Assay results published in PubChem BioAssay (NCATS).
Records with an inconclusive call do not appear. A number with no mark means an inactive call. The source made the active and inactive calls. Calls come from the whole dose curve; as a rule, active = well fitted cell-killing curve with a large enough effect; inconclusive = small, poorly fitted or top-dose-only effect; inactive = no such curve, though single readings can be large or run the other way.

experiment: qHTS of pediatric cancer cell lines to identify multiple opportunities for drug repurposing: Primary screen for SK-N-SH cells (AID 1347098); conditions: SK-N-SH viability, CellTiter-Glo luminescence, 48 h; series mostly up to 57 µM; activity change, negative = cytotoxic: at the top concentration; note: nearly all actives have a fitted effect of over 65% in size
Text: Drug repurposing or repositioning has been offered as a strategy for drug development in oncology programs. This approach has special potential for childhood cancers and other rare or orphan diseases, where the expected return on new drug development has been a disincentive to pharmaceuticals.
In this project we exploit the poly-pharmacology of drugs to discover new indications via phenotypic screening of a panel of 19 well-characterized cell lines derived from solid tumors seen in children and adolescents. The goal is to identify approved drugs with previously unrecognized anticancer properties that has the potential to reveal new mechanisms and biological processes involved in carcinogenesis or drug resistance. We employed a titration-based paradigm (quantitative high-throughput screening or qHTS), where all compounds were tested at multiple concentrations for their effect on cell viability. Concentration-response curves (CRCs) were derived directly from the primary screen, and both potency and efficacy values were used to identify compounds with robust bioactivity profiles. We screened the NIH Chemical Genomics Center (NCGC) Pharmaceutical Collection (NPC) and Mechanism Interrogation Plate (MIPE) small molecule collections of approved and investigational compounds against these cell lines; and measured metabolically active cells after 48 hours of compound treatment as a proxy for cell viability.
Assay Submitter: Nathalia J. Martinez, National Center for Advancing Translational Sciences, National Institutes of Health, Rockville, MD, USA; email: natalia.martinez@nih.gov
[1] Shen, M et al. Quantitative high-throughput phenotypic screening of pediatric cancer cell lines identifies multiple opportunities for drug repurposing. Oncotarget 2017 Dec 19;9(4):4758-4772. PMID 29435139.
The cells were obtained from University of North Carolina (UNC), Pediatric Preclinical Testing Program (PPT), and Coriell Institute (CI).
qHTS cell viability assay:
Cells were assayed in growth media at a density of 500-1,000 cells/well. Five microliters of cells were dispensed into 1,536-well, white, solid-bottom, TC-treated plates (Greiner Bio One) using a multidrop dispenser and incubated at 37 degrees C, 5% CO2, under a humidified atmosphere for 5 hours. Twenty-three nanoliters of compounds and controls (neutral control DMSO or positive control bortezomib at final concentration of 2.3 µM) were subsequently transferred by Kalypsys pintool. For primary screens, the MIPE collection was tested at 11-point dilutions (final concentrations range from 0.78 nM to 46 µM) and the NPC collection at 8-point dilutions (final concentrations range from 0.59 nM to 46 µM). Compounds tested in follow-up screens were assayed at 11-point dilutions. Cells were incubated for 48 hours, followed by addition of 3 µL of CellTiter-Glo (Promega). After a 15 min incubation at room temperature, samples were analyzed for luminescence intensity using a ViewLux High-throughput CCD imager equipped with clear filters.
% is set by controls: 0 for no effect and ±100 for the full control effect; potency is the fitted concentration of half-maximal effect.

Compound | activity change, negative = cytotoxic | Potency
Cn1c(=O)c2c(ncn2CC(=O)O)n(C)c1=O | 2.1% | 
CN1C(=O)CC(C)(c2ccccc2)C1=O (stereo not given) | -26.5% | 
CN1CC(=O)N2[C@H](c3ccc4c(c3)OCO4)c3[nH]c4ccccc4c3C[C@@H]2C1=O | -9.4% | 
CCOC(=O)Oc1ccc(CCNC(=O)[C@H](CCSC)NC(C)=O)cc1OC(=O)OCC | 6.52% | 
Cc1cc(O)c2c(O)c3c(O)cccc3cc2c1 | 0.331% | 
C=C(C)C(=O)OCC(O)CO (stereo not given) | -5.35% | 
CC(=O)O[C@@H]1C(=O)O[C@@H]2[C@H]1OC(=O)[C@@H]2OC(C)=O | -7.1% | 
O=C(O)c1cn(C2CC2)c2cc(Cl)c(F)cc2c1=O | -5.61% | 
CC(C)(C)C(O)/C=C/c1ccc2c(c1)OCO2 (stereo not given) | -20.3% | 
CC(=O)Nc1c(I)c(NC(C)=O)c(I)c(C(=O)O)c1I | 4.21% | 
O=C(CS(=O)Cc1ccco1)NC/C=C\COc1cc(CN2CCCCC2)ccn1 (stereo not given) | 5.16% | 
CN1CCCN(C(c2ccccc2)c2ccc(Cl)cc2)CC1 (stereo not given) |  | 15.4 µM (active)
O=C(CCOCCOCCOCCOCCC(=O)Nc1c(I)cc(I)c(C(=O)O)c1I)Nc1c(I)cc(I)c(C(=O)O)c1I | -2.3% | 
Cc1cc(=O)oc2cc(O[C@@H]3SC[C@@H](O)[C@H](O)[C@H]3O)ccc12 | 77.5% | 
OC[C@]1(O)OC[C@@H](O)[C@H](O)[C@@H]1O | 0.305% | 
CO[C@@]1(NC(=O)CSC[C@@H](N)C(=O)O)C(=O)N2C(C(=O)O)=C(CSc3nnnn3C)CS[C@@H]21 | -14.3% | 
COc1c(N2C[C@@H]3CCCN[C@@H]3C2)c(F)cc2c(=O)c(C(=O)O)cn(C3CC3)c12 | 0.0786% | 
O=C(c1ccccc1)c1ccccc1 | -12.4% | 
CC(=O)[C@H]1CC[C@H]2[C@@H]3C=CC4=CC(=O)CC[C@@]4(C)[C@@H]3CC[C@]12C | -23.1% | 
O=C(O)CCCC[P+](c1ccccc1)(c1ccccc1)c1ccccc1 | 15.7% | 

Compound | activity change, negative = cytotoxic | Potency
CC(=O)[C@@]1(O)CC[C@H]2[C@@H]3C[C@H](C)C4=CC(=O)CC[C@]4(C)[C@H]3CC[C@@]21C | -21.4% | 
CO/N=C(/C(=O)N[C@@H]1C(=O)N2C(C(=O)[O-])=C(C[n+]3ccn4ncccc43)CS[C@H]12)c1nsc(N)n1 | -13.4% | 
N#CC1(c2ccc(F)cc2)CCC(=O)CC1 | -10.1% | 
CCOC(=O)C1=C(C)NC(C)=C(C(=O)OCC)C1c1ccccc1/C=C/C(=O)OC(C)(C)C |  | 27.3 µM (active)
CCOC(=O)c1ccc(NC(=O)CN2CCCCC2)cc1 | 24.5% | 
CCCCOC(=O)CCCCCCCCC(=O)OCCCC | -2.66% | 
Cc1ccc2c(Cl)cc(Cl)c(O)c2n1 | 6.87% | 
O=C1Cc2cc(Cl)ccc2N1 | 7.39% | 
Cc1cc(C(C)(C)C)c(O)c(C(C)(C)C)c1 | -19.4% | 
CN(C)C(=O)CNC(=O)Cc1ccccc1 | 4.48% | 
O=C(Oc1ccccc1)c1ccccc1O | 3.58% | 
O=[N+]([O-])c1nccn1CO[C@@H](CO)[C@H](O)CO | 8.44% | 
CCC(C(=O)NC(=O)NC(C)=O)c1ccccc1 (stereo not given) | 3.22% | 
CCCC(=O)O[C@]1(C(=O)CCl)[C@@H](C)C[C@H]2[C@@H]3CCC4=CC(=O)C=C[C@]4(C)[C@@]3(F)C(=O)C[C@@]21C | 15.2% | 
O=C(CO)[C@@H](O)[C@H](O)[C@@H](O)CO | 2.96% | 
CN1Cc2cc(C(=O)N3CCC(C4CCNCC4)CC3)ccc2NC(CC(=O)O)C1=O (stereo not given) | -4.84% | 
COC(=O)/C=C(/C)N | -1.87% | 
C[C@H]1C[C@H]2[C@@H]3CCC4=CC(=O)C=C[C@]4(C)[C@H]3C(=O)C[C@]2(C)[C@@]1(O)C(=O)CO | -0.102% | 
CC(C)NCCCC1(C(N)=O)c2ccccc2-c2ccccc21 | -36.2% | 
Clc1ccc2c(c1)Nc1ccccc1S2 | -11.7% | 
